# Records with an inconclusive call do not appear. Entries that show only a call come without a potency. Activity calls are given as the source filed them. The call rests on the fitted dose curve.
# Target: Atrial natriuretic peptide receptor 2 (Homo sapiens) (UniProt P20594)
# Test: Natriuretic polypeptide receptor (hNpr2) antagonism - Pilot subtype selectivity assay (AID 1347050)
# Conditions: NPR2-expressing cells, cGMP antagonist-mode read-out; series mostly up to 38.3 µM
# Procedure, shortened: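 HEK293 cells expressing hNpr2 and a GloSensor cGMP luciferase sensor, 1500/well, preloaded 2 h with 2% GloSensor reagent, compound 30 min, then 1 nM hNppC for 20 min. Antagonism from luminescence after versus baseline pre-read; LOPAC in 1:5 titrations.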
# Atrial natriuretic peptide receptor 2 (Homo sapiens), sequence (P20594 whole entry, looked up): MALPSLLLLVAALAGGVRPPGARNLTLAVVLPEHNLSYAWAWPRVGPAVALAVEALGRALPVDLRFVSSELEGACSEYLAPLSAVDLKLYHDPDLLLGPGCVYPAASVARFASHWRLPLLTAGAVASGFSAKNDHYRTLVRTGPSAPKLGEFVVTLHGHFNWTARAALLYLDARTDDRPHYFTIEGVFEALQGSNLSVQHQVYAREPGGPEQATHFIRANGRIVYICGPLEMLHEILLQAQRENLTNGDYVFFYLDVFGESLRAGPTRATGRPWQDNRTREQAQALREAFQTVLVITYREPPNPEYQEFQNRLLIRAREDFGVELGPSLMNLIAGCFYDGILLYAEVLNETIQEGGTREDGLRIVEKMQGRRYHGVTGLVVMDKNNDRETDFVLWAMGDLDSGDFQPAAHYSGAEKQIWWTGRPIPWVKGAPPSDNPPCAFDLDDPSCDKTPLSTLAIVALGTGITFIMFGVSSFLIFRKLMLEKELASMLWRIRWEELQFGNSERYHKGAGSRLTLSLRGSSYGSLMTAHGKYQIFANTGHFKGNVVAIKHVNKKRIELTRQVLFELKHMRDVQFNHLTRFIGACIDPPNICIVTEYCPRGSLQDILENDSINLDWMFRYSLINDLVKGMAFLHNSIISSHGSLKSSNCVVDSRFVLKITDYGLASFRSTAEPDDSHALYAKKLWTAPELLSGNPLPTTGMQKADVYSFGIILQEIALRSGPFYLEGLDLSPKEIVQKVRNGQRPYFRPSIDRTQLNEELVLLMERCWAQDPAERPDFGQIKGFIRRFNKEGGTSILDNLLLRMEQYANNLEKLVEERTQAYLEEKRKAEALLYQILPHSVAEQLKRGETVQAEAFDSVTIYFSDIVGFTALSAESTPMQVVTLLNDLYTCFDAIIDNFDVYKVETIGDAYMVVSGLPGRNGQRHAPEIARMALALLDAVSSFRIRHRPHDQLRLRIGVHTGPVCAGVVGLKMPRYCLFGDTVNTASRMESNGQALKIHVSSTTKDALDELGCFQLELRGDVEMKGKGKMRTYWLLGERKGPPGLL
row,Compound,Potency
1,O=C1OC(=O)C2C3CCC(O3)C12 (stereo not drawn),inactive
2,Oc1cc2c(cc1O)C(c1ccccc1)CNCC2 (stereo not drawn),inactive
3,COc1cc(/C=C(\C#N)C(=O)c2ccc(O)c(O)c2)cc(I)c1O,inactive
4,COc1cc(N)c(Cl)cc1C(=O)OCCN1CCCCC1,inactive
5,O=C(O)/C(=C/c1c(C(=O)O)[nH]c2cc(Cl)cc(Cl)c12)c1ccccc1,inactive
6,NC1C=CC=C(C(=O)O)C1 (stereo not drawn),inactive
7,CSC(=N)N,inactive
8,CCCCCCCCCC[Si](C)(C)CCC(=O)NC(Cc1ccc(C)cc1)c1ccccc1 (stereo not drawn),inactive
9,C[N+](C)(C)CC=O,inactive
10,N=C(N)SCCc1cnc[nH]1,inactive
11,CC(C)[C@@H]1CC[C@@H](C)C[C@@H]1P(=O)(c1ccccc1)c1ccccc1,inactive
12,Nc1ccc2c3c(cccc13)C(=O)NC2=O,inactive
13,COc1cc2c(CCNC(C)=O)c[nH]c2cc1O,inactive
14,Cn1cc(C(F)(F)F)nc1-c1ccc(OCC(O)CNCCOc2ccc(O)c(C(N)=O)c2)cc1 (stereo not drawn),inactive
15,COc1ccc(-c2cc3ncc(C)n3c(Nc3ncccc3C(N)=O)n2)cc1OC,inactive
16,NCCCCN,inactive
17,N=S(=O)(O)Cc1noc2ccccc12,inactive
18,NCC(O)(CS(=O)(=O)O)c1ccc(Cl)cc1 (stereo not drawn),inactive
19,NC(=O)CC[C@H](N)C(=O)O,inactive

row,Compound,Potency
1,CN[C@H](CC(=O)O)C(=O)O,inactive
2,COc1ccc2c(c1)c(CC(=O)O)c(C)n2Cc1ccc(Cl)cc1,inactive
3,CSC(N)=NCCC[C@H](N)C(=O)O,inactive
4,NCCS(=O)O,inactive
5,Nc1nc2c(nc(Br)n2C2OC3COP(=O)(O)O[C@@H]3C2O)c(=O)[nH]1 (stereo partly drawn),inactive
6,NCCC1CCCC(CCN)N1 (stereo not drawn),inactive
7,NCCCCN=C(N)N,inactive
8,O=C(c1ccc2c(c1)OCCO2)N1CCCCC1,inactive
9,CN1CCN(c2nc3cc(C(F)(F)F)ccc3n3cccc23)CC1,inactive
10,Oc1cc(O)c2c(c1)O[C@H](c1ccc(O)c(O)c1)[C@@H](O)C2,inactive
11,CC(=O)[C@H]1CCC2C3CC=C4C[C@@H](OS(=O)(=O)O)CC[C@]4(C)C3CC[C@@]21C (stereo partly drawn),inactive
12,CN(C)C(=O)/N=N/C(=O)N(C)C,inactive
13,CNC(=O)c1cc2c(cn1)[nH]c1ccccc12,inactive
14,N=C(N)c1ccc(OCCCCCOc2ccc(C(=N)N)cc2)cc1 (tested in a mixture with another compound),inactive
15,CCCn1c(=O)c2c(ncn2C)n(CCC)c1=O,inactive
16,C=C1C[C@@]23CC[C@H]4[C@@](C)(CCC[C@@]4(C)C(=O)O)[C@@H]2CC[C@]1(O)C3,inactive
17,OC[C@H]1O[C@H](n2cnc3c(N[C@H]4CCC[C@@H]4O)ncnc32)[C@H](O)[C@@H]1O,inactive
18,Cc1nc(N=Nc2ccc(C(=O)O)cc2)c(COP(=O)(O)O)c(C=O)c1O,inactive
19,O=C(O)C1=CCCN(CCON=C(c2ccccc2)c2ccccc2)C1,inactive

# — PubChem BioAssay (NCATS)
